This is a sample that favours compounds with a hit; in the whole collection about 4.6% have one here.
PfHsp90 yeast 2 = growth inhibition of yeast expressing Plasmodium Hsp90 | 0.32% of 310,000 active | AID 504621 | S. cerevisiae expressing PfHsp90, BacTiter-Glo ATP, 48 h; yeast lacking PDR1 and PDR3 efflux regulators | inhibition, % at 9.4 µM;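 active = every replicate shows inhibition above about 80%, whatever the replicate mean, limit read from the data; inconclusive = mean inhibition reaches the set limit but some replicate falls short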;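 note: 0% = DMSO neutral controls and 100% = 20 µM radicicol positive controls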
tim10-1 inh = tim10-1 yeast growth inhibition. S. cerevisiae tim10-1 ts strain growth, BacTiter-Glo, 24 h. inhibition, % at 20 µM. 2.2% of 330,000 active. AID 463190;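 active = inhibition of at least 40%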;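 note: mutant grown at 25 °C; 0% = DMSO wells with yeast and 100% = wells holding no yeast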
V-ATPase pHluor = yeast V-ATPase proton transport regulation by pHLuorin; S. cerevisiae, pHLuorin cytosolic pH fluorescence; response, % at 10 µM; 0.37% of 350,000 active; AID 504577; in the data active = response mostly above about 7.3%, no sharp cut-off; inactive = mostly below about 5.4%; note: actives read high
SKKanGAS inh = blocks kanamycin growth of S. pyogenes SKKanGAS strain. BacTiter-Glo, 6 h. inhibition, % at 7.5 µM. 1.3% of 300,000 active;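 active = mean replicate score, as percent of positive control median, at least 50; inconclusive = mean below 50 but one replicate at or above 50; inactive = mean and every replicate below 50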;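 note: strain carries kanamycin resistance gene driven by streptokinase promoter and grows in 40 µg/ml kanamycin; loss of luminescence reflects streptokinase promoter inhibition or plain growth inhibition; 0% = median of DMSO wells and 100% = positive control at its reference dose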
TIM10 inh = TIM10 yeast growth inhibition | S. cerevisiae TIM10 strain growth, BacTiter-Glo luminescence, 24 h | inhibition, % at 10 µM | 1.4% of 330,000 active | AID 463195;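 active = inhibition of 40% or more at the single tested concentration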;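 note: wild-type TIM10 isogenic control strain grown at permissive 25 °C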
tim23-1 inh = inhibits growth of tim23-1 mutant yeast; AID 463212; S. cerevisiae tim23-1 growth, BacTiter-Glo luminescence, 24 h; inhibition, % at 20 µM; 1.3% of 330,000 active;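 active = growth inhibition of the mutant yeast at or above 50%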;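 note: temperature-sensitive mutant grown at 25 °C; plate controls were DMSO-treated mutant yeast for no effect and medium wells lacking yeast for full effect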
tim23-1 confirm = tim23-1 yeast growth inhibition, confirmed | shares compounds with tim23-1 inh | S. cerevisiae tim23-1 growth, BacTiter-Glo luminescence, 24 h | inhibition, % at 20 µM | 83% of 4,400 active;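 active = inhibition above about 39% in either of two replicate wells at 20 µM, limit read from the data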;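 note: temperature-sensitive tim23-1 mutant grown at 25 °C; 0% = DMSO wells with yeast and 100% = medium wells without yeast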
* hit, by the source's call; ? = inconclusive; . = no result given.

SMILES	PfHsp90 yeast 2	tim10-1 inh	V-ATPase pHluor	SKKanGAS inh	TIM10 inh	tim23-1 inh	tim23-1 confirm
Cc1cccc2c1N1C(=O)c3c(C(=O)O)cccc3C1CC2C (stereo not drawn)	13.0	26.2	0.8	16.1	-0.5	23.7	.
COC(=O)CC1COc2ccccc2N1C(=O)c1ccc(C(C)(C)C)cc1 (stereo not drawn)	2.6	21.3	0.0	4.4	24.7	52.7*	37.9
c1ccc(N=Nc2cn[nH]c2-c2ccco2)cc1	-48.1	27.2	1.4	0.8	24.6	51.3*	47.1*
C=CCn1cccc(C(=O)Nc2ccc(OC)cc2)c1=O	-1.8	4.8	-0.6	4.0	5.7	95.5*	19.2
O=C(NC(=S)NCc1ccco1)c1ccc(Br)cc1	.	32.7	-1.7	-1.5	30.7	56.4*	45.3*
COc1ccccc1/C=C/C(=O)OCC(=O)c1c(N)n(C)c(=O)n(C)c1=O	10.6	8.4	2.1	6.4	-8.1	94.8*	0.0
CC(NC(=O)NC1CCCCC1)C(c1cccs1)N1CCN(c2ccccc2)CC1 (stereo not drawn)	-14.6	27.0	0.6	-4.4	14.7	36.9	.
O=C(Nc1nc(-c2ccc(Cl)s2)cs1)c1ccco1	16.4	20.8	0.3	13.2	28.6	62.2*	67.2*
O=C(OCC(=O)C12CC3CC(CC(C3)C1)C2)c1ccc(O)cc1	99.4*	-6.0	-0.4	.	-3.1	63.3*	60.8*
Cc1cccc(Cc2ncc(C(F)(F)F)cc2Cl)c1	15.9	-3.0	-2.4	7.6	-0.2	0.4	.
CCc1nnc(NC(=O)C2CCCN2C(=O)Nc2ccc(Cl)cc2)s1 (stereo not drawn)	-29.0	-22.5	-2.4	-1.0	-9.7	-2.8	.
CN(C)CCNC(=O)C(c1ccccc1)c1ccccc1	5.4	4.5	3.9	-8.1	6.6	-2.0	.
CC(NC(=O)c1ccc(OC2CCN(S(=O)(=O)N(C)C)CC2)cc1)C1CC1 (stereo not drawn)	25.6	-2.0	0.2	-2.3	-1.1	9.6	.
CCCCNC(=O)Nc1nnc(-c2ccc(OCC)cc2)o1	-9.0	-4.2	-1.1	.	-10.9	16.0	.
CCOc1ccc(N=C(C)C2=C(O)c3ccccc3C2=O)cc1	16.8	7.5	1.5	20.2	16.8	60.4*	57.7*
O=C1C=C(c2ccc(O)cc2)C[C@@H](c2ccc(Cl)cc2)C1	-21.1	-0.1	0.6	.	-11.8	53.0*	37.8
O=C(Nc1ccc(-c2ccc(N3CCCCC3)nn2)cc1)c1ccco1	.	26.7	1.9	20.2	30.1	62.8*	66.4*
COc1ccc(CC2=CC(=O)c3ccccc3C2=O)cc1	4.2	29.9	-2.7	66.1*	35.8	66.5*	74.9*
COc1ccccc1Nc1nc2ccc(C)cc2n2cnnc12	-7.8	31.8	-1.1	-6.8	21.4	51.0*	31.9
Cc1cccn2c(=O)c(/C=C(\C#N)S(=O)(=O)c3ccccc3)c(Oc3ccc(Cl)cc3)nc12	7.4	0.2	-1.8	5.2	20.2	50.3*	36.0
COc1ccc(NC(=O)CSCC(=O)N2CCN(C(=O)c3ccco3)CC2)cc1	13.6	-2.2	-1.9	.	0.6	13.3	.
COc1ccc(S(N)(=O)=O)cc1C(=O)OCC(=O)N1c2ccccc2NC(=O)C1(C)C	-0.3	-14.4	1.5	.	-2.5	94.1*	12.8
O=C1NC(c2ccccc2Cl)=N/C1=C/c1ccco1	12.2	16.4	-3.4	4.9	30.6	53.2*	22.0
COc1ccc(/C=N/NC(=O)c2cccc(COCC(F)(F)C(F)F)c2)cc1	-22.2	2.9	-1.1	-1.1	11.8	18.3	.
CCCNC(=S)Nc1ccc(Br)cc1	32.0	20.4	-1.9	3.6	3.1	21.3	.
SMILES	PfHsp90 yeast 2	tim10-1 inh	V-ATPase pHluor	SKKanGAS inh	TIM10 inh	tim23-1 inh	tim23-1 confirm
O=C(NC1CCCCCC1)c1c(O)nc2sccn2c1=O	-10.2	38.8	5.9	34.3	36.6	69.4*	45.5*
O=C(COC(=O)c1cccc2c1C(=O)c1ccccc1C2=O)NC1CCCCC1	-4.8	24.3	-2.1	29.3	18.1	11.2	.
CCNC(=O)COC(=O)c1sccc1C	10.6	-7.1	-1.6	.	-21.1	-9.1	.
CCOC(=O)n1c(=O)n(Cc2ccc(F)cc2)c2ccccc21	-15.6	23.7	0.5	1.7	-1.0	29.3	.
O=C(Nc1ccc(C(=O)N2CCN(c3ccccc3F)CC2)cc1)C1=CSCCO1	0.9	39.4	-6.9	-5.5	29.1	52.5*	42.2*
COc1ccc(C2=C(C=O)Cc3ccccc3O2)cc1	-11.9	33.3	0.1	-7.4	24.8	51.1*	52.9*
CC1CCCN(S(=O)(=O)c2ccc3[nH]c4c(c3c2)CCCC4)C1 (stereo not drawn)	30.2	32.0	-6.4	-0.2	33.0	55.9*	56.4*
O=C(c1ccc2c(c1)OCO2)[C@@H]1[C@@H]2C(=O)N(C3CCCCC3)C(=O)[C@@H]2C2c3ccccc3C=CN21 (stereo partly drawn)	24.3	.	5.5	1.1	.	.	.
NCCCCc1ccc2ccc3cccc4ccc1c2c34	12.3	32.5	0.2	.	7.3	50.2*	9.2
N#Cc1ccc(CSC2=NCCN2)cc1	14.4	-15.7	2.0	-1.0	3.3	2.4	.
CNC[C@@H]1Oc2cc(Br)ccc2S(=O)(=O)N([C@@H](C)CO)C[C@@H]1C	.	.	-2.4	.	.	.	.
O=C1C=C(c2ccc3ncccc3c2)C[C@@H](c2ccc(Cl)cc2)C1	-4.1	0.1	1.3	.	8.8	52.4*	27.6
COc1ccc(NC(=O)c2ccc(C)cc2)c[n+]1[O-]	10.8	.	-2.8	-1.3	.	.	.
COc1ccc(N2CCC(CNC(=S)Nc3cccc(C)c3)C2)cc1 (stereo not drawn)	-7.0	-6.2	1.1	-0.1	25.9	41.4	.
CN1CCN(c2ccc(NC(=O)c3cccs3)cc2)CC1	-5.3	-10.7	5.7	-5.4	2.8	-4.6	.
O=C(CN(Cc1cccs1)C(=O)CNS(=O)(=O)c1ccccc1)NC1CCCC1	-0.4	-12.5	-2.5	0.7	-22.7	-6.2	.
Cc1ccc(C(=O)C=CC=Cc2ccccc2)cc1	.	.	-1.5	.	.	.	.
COc1ccc(N2CCN(S(=O)(=O)c3cc(C)ccc3OC)CC2)cc1	2.5	2.0	2.5	-0.9	-8.6	9.9	.
Brc1ccc(-n2cnc(-c3ccccc3)c2)cc1	-4.5	9.5	0.6	-4.8	34.6	55.3*	51.0*
O=[N+]([O-])c1ccc(C=CC=Cc2ccccc2)cc1	.	.	-0.2	.	.	.	.
O=C(Nc1cccc2ccccc12)c1ccc([N+](=O)[O-])s1	-10.0	36.0	0.1	3.6	-20.6	-73.0	.
COCCNCC(=O)N1CCCCCC1	.	-4.7	-1.1	-2.5	6.1	7.0	.

Compound activity (PubChem BioAssay)
